Shown are actives, neighbours in structure and some others; about 9.4% of the full set was active somewhere.
HTT ATP protect = protects HTT-Q103 PC12 cells, measured by ATP | PC12 HTT-Q103 induced, cytoprotection, ATP luminescence, 40 h | Potency, µM (series often up to 56.4 µM), for the others: cytoprotection (ATP increase), actives largely listed as activators | actives 0.14% (n = 230,000) | AID 1471; also: potency is read from the fitted curve at half-maximal effect; % of control where 0% means no effect; nearly all actives have a fitted effect of over 45% in size
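Readout: ATPlite luminescence (ATP level). Model: stable PC12, inducible Htt exon1 Q103-GFP. Inducer: tebufenozide, 100 nM final. Compounds: dose series. No G418 in medium.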
ALDH1A1 block = inhibitors of human aldehyde dehydrogenase 1A1 | P00352 | Purified ALDH1A1, NADH fluorescence, propionaldehyde substrate | Potency, µM (titrated, usually from 75.3 µM), for the others: at the top dose activity, negative = inhibition, usual class: inhibitors | actives 7.3% (n = 220,000) | AID 1030; active = well fitted inhibition curve with a large enough effect, not every such curve was filed as active; inconclusive = small, poorly fitted or top-dose-only effect, or another doubt; inactive = no such curve, though single readings can be large or run the other way;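 also: potency is read from the fitted curve at half-maximal effect; plate controls were no enzyme wells and a reference inhibitor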
Target sequence (P00352 whole entry, looked up): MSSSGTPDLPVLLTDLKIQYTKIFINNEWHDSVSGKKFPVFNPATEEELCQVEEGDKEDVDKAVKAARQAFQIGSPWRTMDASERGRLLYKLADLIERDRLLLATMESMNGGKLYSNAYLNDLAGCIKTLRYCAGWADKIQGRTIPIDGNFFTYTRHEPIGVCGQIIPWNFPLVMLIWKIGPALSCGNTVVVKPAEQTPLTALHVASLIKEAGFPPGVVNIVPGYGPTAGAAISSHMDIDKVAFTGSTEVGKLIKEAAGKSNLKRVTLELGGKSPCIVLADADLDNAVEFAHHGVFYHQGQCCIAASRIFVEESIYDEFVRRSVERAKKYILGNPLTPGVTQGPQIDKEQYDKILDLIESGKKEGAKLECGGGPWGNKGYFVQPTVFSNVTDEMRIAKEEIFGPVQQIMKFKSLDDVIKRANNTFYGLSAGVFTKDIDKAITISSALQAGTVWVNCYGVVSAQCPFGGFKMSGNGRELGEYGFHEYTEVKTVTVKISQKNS
HPGD inh = HPGD (human) dehydrogenase inhibition | P15428 | purified HPGD, NADH fluorescence kinetic, PGE2 substrate | Potency, µM, for inactives: top-dose activity change, negative = inhibition, most hits filed as inhibitors | actives 4.3% (n = 150,000); active = well fitted inhibition curve with a large enough effect, not every such curve was filed as active; inconclusive = small, poorly fitted or top-dose-only effect, or another doubt; inactive = no such curve, though single readings can be large or run the other way; also: potency is read from the fitted curve at half-maximal effect; % is scaled to controls: 0 for no effect and ±100 for the full control effect
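NADH formation kinetics: reaction with 30 uM PGE2 and 1 mM NAD+ (final), 20 nM enzyme, Tris-HCl pH 8 with Tween 20, after 15 min compound preincubation at room temperature. Fluorescence change, last versus first of five reads.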
HTT aggregate = reduces HttQ103-GFP aggregates in PC12 cells. PC12 HttQ103-GFP aggregates, Acumen cytometry, 40 h. Potency, µM (top dose mostly 46.1 µM), inactives show at the top dose activity change, negative = inhibition, most hits filed as inhibitors. actives 1.1% (n = 220,000); also: potency is read from the fitted curve at half-maximal effect; % is scaled to controls: 0 for no effect and ±100 for the full control effect; nearly all actives have a fitted effect of over 60% in size
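Quantitative HTS on tebufenozide-induced (100 nM) PC12 cells stably expressing polyQ103 Huntingtin exon 1–GFP. Reduction of bright GFP aggregates, detected by laser scanning cytometry after lysis, identified actives across the titration.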
IMPase inh = membrane-permeable compound that blocks inositol monophosphatase; AID 901; 120,000 tested, under 10 active; inhibition (IP1 accumulation), % at 46.1 µM; P97697; CHO-M1 cells, IP1 accumulation, HTRF TR-FRET ratio; active = well fitted curve in the direction sought with a large enough effect in the signal ratio, not every such curve was filed as active; inconclusive = small, poorly fitted or top-dose-only effect, or a change in a side signal; inactive = no such curve, though single readings can be large or run the other way; the % refers to the signal ratio;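 also: cells stimulated with carbachol in lithium chloride buffer; plate controls were DMSO basal wells for no effect and reference inhibitor wells for full effect; higher means more IMPase inhibition seen as more IP1 and lower FRET ratio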
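Measured: the HTRF emission ratio (665/620 nm) plus the 620 nm donor channel, each fitted to the Hill equation to give AC50. Cells were CHO-M1 given compounds up to 46 uM and a 30 min carbachol stimulation at 37C.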
IMPase Li cell = membrane-permeable IMPase blocker, potentiated with lithium. Potency, µM (series often up to 59.4 µM), inactives show at the highest dose activity, negative = IMPase inhibition, most hits filed as inhibitors. actives 0.35% (n = 210,000). AID 1457. CHO-M1 cells, IP1 TR-FRET (IP-One), carbachol + lithium;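 also: IP1 builds up when IMPase is blocked and the TR-FRET signal falls; potency is read from the fitted curve at half-maximal effect; plate controls were basal vehicle for no effect and high inhibitor control for full effect; nearly all actives have a fitted effect of over 50% in size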
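Lithium-sensitised IP1 accumulation assay; M1-expressing CHO cells treated 30 min at 37C with compound. Competitive antibody detection by time-resolved FRET followed a 10 min room-temperature lysis step.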
An asterisk follows results filed as active; u = inconclusive; x = not tested or not shown; [ ] = remark or other dose. Unless noted, calls follow the shape of the dose curve; as a rule, active = well fitted curve in the direction sought with a large enough effect; inconclusive = small, poorly fitted or top-dose-only effect, or another doubt; inactive = no such curve, though single readings can be large; an effect the other way counts as inactive or inconclusive.

SMILES | HTT ATP protect | ALDH1A1 block | HPGD inh | HTT aggregate | IMPase inh | IMPase Li cell
FC(F)Oc1ccc(/C=N/c2c(-c3ccc(OC(F)F)cc3)nc3n2CCS3)cc1 | 2%[10 µM] | 3.5µM* | u | -15% | 1 | 20%
O=C(CSc1nc2[nH]ncc2c(=O)[nH]1)N1CCCC1 | u | 4% | -6% | -21% | 5 | -3%
CCOc1ccc(NC(=S)N(CCN2CCOCC2)Cc2ccc3c(c2)CCCN3CC)cc1 | -9% | 13µM* | x | 3% | x | 3%
COc1ccc(C(C)=O)cc1COC(=O)c1cnc(Cl)c(Cl)c1 | -2% | 1.4µM* | x | 16% | x | 16%
CCOC(=O)CSc1nc(C)c(C(C)=O)cc1C#N | 4%[10 µM] | 20% | 22µM* | 0% | -7 | 9%
CCN1C(=O)[C@@H]2[C@H]3C(=CC[C@H]2C1=O)C(=O)[C@H]1OC1[C@H]3O (stereo partly drawn) | 2.8µM* | -4%[13.5 µM] | x | x | x | x
COc1ccc2c(c1)C1=C(CC2)C(c2ccc(C)cc2)NC(=S)N1 (stereo not drawn) | -92% | 0.4µM* | x | -26% | x | -4%
CC(NC(=O)C1CCC1)c1ccc2c(c1)OCO2 (stereo not drawn) | 0% | 9% | 20µM* | -5% | 2 | 17%[38.3 µM]
C[Si](C)(C/C=C/CC[C@H](O)C1=CCCCC1=O)c1ccccc1 | -26% | 3% | -10% | x | x | 20%
CCN(CC)S(=O)(=O)c1ccc(C(=O)Oc2coc(CSc3nc(C)cc(C)n3)cc2=O)cc1 | 23%[10 µM] | 2% | -9% | 15% | x | 13%
CCN(CC)S(=O)(=O)c1cccc(NC(=O)c2ccc(C#N)cc2)c1 | x | -4% | x | -20% | x | 3%
N=c1c2c(n(Cc3cccc(Cl)c3)c3c1CCC3)CCCC2 | -43%[10 µM] | -2% | 3% | 10µM* | 8 | 18%
COc1cccc2cc(C(=O)NCc3ccco3)c(=Nc3ccc(C(=O)O)cc3)oc12 | 12% | 16µM* | u | 8%[1.84 µM] | -3 | 32%[38.3 µM]
CCOc1ccc(C2c3c(oc4ccccc4c3=O)C(=O)N2Cc2ccc3c(c2)OCO3)cc1 (stereo not drawn) | x | x | x | x | 6 | x
Cc1cccc(NC(=O)C2CCCN(S(=O)(=O)c3cccc4nonc34)C2)c1C (stereo not drawn) | x | x | x | x | -4 | x
Cc1ccc(O)c(Nc2nc3ccccc3c3nncn23)c1 | x | x | x | x | 2 | x
CCOC(=O)c1c(N)sc2c1CCN(Cc1ccccc1)C2 | -47% | -14% | -25% | -6% | x | 2%
COc1ccc(NCc2nnc(SCC(=O)Nc3cc(C(F)(F)F)ccc3Cl)o2)cc1 | -28% | 28µM* | -14% | -24% | 10 | 1%[38.3 µM]
COc1ccccc1CN1CC2(CCN(C(=O)c3cc(C(F)(F)F)cc(C(F)(F)F)c3)CC2)C1 | -4% | 17% | -6% | x | x | 7%
CC1=NN(c2ccccc2)C(=O)/C1=C\c1c(C)[nH]n(-c2ccccc2)c1=O | -1% | -2% | -16% | 6% | 6 | 8%[38.3 µM]
COC(=O)C1=C(N)Oc2cc(C)n(C)c(=O)c2C1c1ccc(Cl)cc1 (stereo not drawn) | 23%[0.074 µM] | 12% | -3% | 11µM* | 2 | -11%[38.3 µM]
COc1ccc2cc(CN(CCCN3CCOCC3)Cc3nnnn3C3CCCCC3)c(=O)[nH]c2c1 | -16% | 13µM* | -3% | 5% | 0 | -4%[38.3 µM]
Cn1c2c(c(=O)n(C)c1=O)C(c1ccccc1[N+](=O)[O-])CC(=O)N2 (stereo not drawn) | x | x | x | x | 2 | x
Cc1ccc(C(=O)/C=C\NCc2ccccc2)cc1 | x | u | u | -8% | x | -1%
CC(=O)Nc1sc(N/N=C\c2ccco2)nc1-c1cccs1 | -15%[10 µM] | 18µM* | 32µM* | 3% | 17 | 21%
CCC(=O)Oc1c(C(=O)CC)cc2c(C)cc(=O)oc2c1C | x | -5% | 15% | 13µM* | x | 3%
CC(=O)Nc1ccc2nc(SCC(=O)N3CCOCC3)sc2c1 | 16% | 4% | x | -18% | x | -4%
COC(=O)/C=C/C1c2ccccc2C(OC)C1C (stereo not drawn) | -3%[10 µM] | 9%[13.5 µM] | x | x | x | x
C(=Nc1ccc2c(c1)Cc1ccccc1-2)c1ccccn1 | -14%[10 µM] | -13%[13.5 µM] | -7% | x | x | 3%
CC(C)NC(=S)N1CCN(Cc2ccc3c(c2)OCO3)CC1 | -18%[10 µM] | 22µM* | x | 16% | x | 26%

Compound activity from PubChem.
